In PubChem BioAssay:
A number with no mark means an inactive call. The source made the active and inactive calls.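 The calls were made as follows, unless noted: active = mean inhibition above 46.68%, the untreated control wells mean plus 3 SD; inactive = the rest.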

Experiments:
[1] = molecular target: Nuclear receptor coactivator 3 (Homo sapiens) (UniProt Q9Y6Q9); experiment: SRC3 coactivator transcriptional activity inhibitors, confirmation, cell-based, luminescence, quadruplicate (AID 588792;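 active = mean inhibition over 43.08%, the solvent-only control mean plus 3 SD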;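 also: 0% = DMSO treated cells and 100% = gossypol at 36 µM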); details: HEK293 GAL4-SRC3 luciferase reporter, at 3.6 µM, active compounds read high
Chain of Nuclear receptor coactivator 3 (Homo sapiens) (Q9Y6Q9 whole entry, looked up, the tested form may be a part): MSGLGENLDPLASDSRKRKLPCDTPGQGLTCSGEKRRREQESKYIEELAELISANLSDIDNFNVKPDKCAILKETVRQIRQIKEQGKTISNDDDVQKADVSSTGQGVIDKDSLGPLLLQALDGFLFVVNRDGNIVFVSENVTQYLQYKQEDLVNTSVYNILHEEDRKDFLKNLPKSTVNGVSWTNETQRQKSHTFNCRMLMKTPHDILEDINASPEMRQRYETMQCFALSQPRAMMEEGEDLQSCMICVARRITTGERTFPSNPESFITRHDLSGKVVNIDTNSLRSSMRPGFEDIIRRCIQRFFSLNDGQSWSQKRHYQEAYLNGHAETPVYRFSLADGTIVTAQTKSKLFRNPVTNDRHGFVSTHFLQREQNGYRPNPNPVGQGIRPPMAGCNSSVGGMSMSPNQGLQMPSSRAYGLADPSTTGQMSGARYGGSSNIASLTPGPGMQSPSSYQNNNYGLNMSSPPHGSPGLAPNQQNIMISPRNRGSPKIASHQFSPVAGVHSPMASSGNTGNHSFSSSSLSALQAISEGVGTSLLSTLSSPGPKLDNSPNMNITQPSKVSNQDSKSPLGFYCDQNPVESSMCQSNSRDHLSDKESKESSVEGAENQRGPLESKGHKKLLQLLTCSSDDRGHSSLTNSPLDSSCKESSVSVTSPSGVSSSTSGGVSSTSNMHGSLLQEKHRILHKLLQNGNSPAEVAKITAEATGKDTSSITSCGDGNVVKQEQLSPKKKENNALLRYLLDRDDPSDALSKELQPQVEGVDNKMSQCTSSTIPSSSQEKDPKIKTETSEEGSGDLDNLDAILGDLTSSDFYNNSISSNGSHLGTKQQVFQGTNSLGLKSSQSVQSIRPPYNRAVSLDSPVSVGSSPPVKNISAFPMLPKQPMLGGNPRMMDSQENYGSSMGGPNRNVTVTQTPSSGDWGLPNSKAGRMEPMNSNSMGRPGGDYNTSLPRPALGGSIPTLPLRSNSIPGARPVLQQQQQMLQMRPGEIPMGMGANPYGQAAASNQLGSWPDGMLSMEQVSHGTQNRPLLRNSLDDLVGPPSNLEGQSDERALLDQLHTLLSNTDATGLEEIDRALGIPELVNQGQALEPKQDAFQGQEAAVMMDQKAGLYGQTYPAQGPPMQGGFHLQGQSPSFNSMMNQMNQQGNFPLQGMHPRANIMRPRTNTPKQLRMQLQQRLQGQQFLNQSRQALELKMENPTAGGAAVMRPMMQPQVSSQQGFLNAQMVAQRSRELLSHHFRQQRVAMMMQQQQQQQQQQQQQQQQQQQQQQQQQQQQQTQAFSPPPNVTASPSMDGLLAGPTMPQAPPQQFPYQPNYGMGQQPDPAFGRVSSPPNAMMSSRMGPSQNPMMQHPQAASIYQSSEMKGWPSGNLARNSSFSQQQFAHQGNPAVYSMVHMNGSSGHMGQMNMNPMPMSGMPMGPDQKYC

[2] = system: transactivating tegument protein VP16 (Human herpesvirus 1), Gal4-VP16 luciferase reporter; experiment: VP16 transactivation inhibitors, counter-screen for SRC3 inhibitor project, cell-based, luminescence, high throughput (AID 588794; in the data active = inhibition above about 30%); details: mammalian cells, VP16-driven luciferase reporter luminescence; at 3.6 µM; active compounds read high
[3] = molecular target: Nuclear receptor coactivator 1 (Homo sapiens) (UniProt Q15788); experiment: SRC1 coactivator transcriptional activity inhibitors, confirmation, cell-based, luminescence, quadruplicate (AID 588820); details: HEK293 GAL4-SRC1 luciferase reporter, at 3.6 µM, active compounds read high;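 also: 0% = DMSO wells and 100% = gossypol 36 µM treated wells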
Chain of Nuclear receptor coactivator 1 (Homo sapiens) (Q15788 whole entry, looked up, the tested form may be a part): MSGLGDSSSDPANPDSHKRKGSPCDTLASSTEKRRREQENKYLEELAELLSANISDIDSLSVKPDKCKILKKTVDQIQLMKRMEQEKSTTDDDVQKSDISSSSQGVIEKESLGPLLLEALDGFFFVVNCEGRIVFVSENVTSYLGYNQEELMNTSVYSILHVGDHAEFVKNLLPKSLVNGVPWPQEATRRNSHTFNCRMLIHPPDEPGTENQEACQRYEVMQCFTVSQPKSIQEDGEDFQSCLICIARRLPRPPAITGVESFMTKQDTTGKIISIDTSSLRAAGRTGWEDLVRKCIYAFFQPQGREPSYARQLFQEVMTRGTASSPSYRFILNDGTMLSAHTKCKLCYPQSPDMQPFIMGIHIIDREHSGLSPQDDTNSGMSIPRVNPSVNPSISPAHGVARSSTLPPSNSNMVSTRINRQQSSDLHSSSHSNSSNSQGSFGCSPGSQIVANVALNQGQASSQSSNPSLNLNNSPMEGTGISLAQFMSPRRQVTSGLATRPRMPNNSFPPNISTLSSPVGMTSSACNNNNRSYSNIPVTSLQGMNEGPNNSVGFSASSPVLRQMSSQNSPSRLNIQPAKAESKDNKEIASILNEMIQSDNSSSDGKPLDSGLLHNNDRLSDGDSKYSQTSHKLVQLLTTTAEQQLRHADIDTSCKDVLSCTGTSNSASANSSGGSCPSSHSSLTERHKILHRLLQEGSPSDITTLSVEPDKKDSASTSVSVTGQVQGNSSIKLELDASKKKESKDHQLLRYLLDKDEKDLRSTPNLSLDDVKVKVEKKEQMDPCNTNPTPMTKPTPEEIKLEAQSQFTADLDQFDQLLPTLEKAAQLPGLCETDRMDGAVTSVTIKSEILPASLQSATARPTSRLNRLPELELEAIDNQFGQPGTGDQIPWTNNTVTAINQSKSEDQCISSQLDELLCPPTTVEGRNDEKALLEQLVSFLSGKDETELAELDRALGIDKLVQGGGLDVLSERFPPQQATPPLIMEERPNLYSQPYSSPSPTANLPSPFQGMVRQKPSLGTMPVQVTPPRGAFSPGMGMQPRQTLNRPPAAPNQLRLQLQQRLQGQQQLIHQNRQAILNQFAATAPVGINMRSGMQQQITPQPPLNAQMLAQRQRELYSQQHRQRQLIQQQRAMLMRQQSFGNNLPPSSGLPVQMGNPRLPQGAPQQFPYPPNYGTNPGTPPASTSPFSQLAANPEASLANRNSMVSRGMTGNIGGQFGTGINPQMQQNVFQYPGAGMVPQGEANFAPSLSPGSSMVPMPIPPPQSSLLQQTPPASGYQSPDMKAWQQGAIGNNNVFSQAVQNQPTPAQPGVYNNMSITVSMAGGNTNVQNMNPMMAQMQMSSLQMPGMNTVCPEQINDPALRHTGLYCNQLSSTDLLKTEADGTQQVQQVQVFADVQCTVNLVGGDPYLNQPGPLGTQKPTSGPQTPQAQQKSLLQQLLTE

[4] = VP16 transactivation inhibitors, counter-screen for SRC1 inhibitor project, cell-based, luminescence, high throughput (AID 588824; in the data active = inhibition above about 25%); details: cell-based VP16 transactivation luciferase luminescence; at 3.6 µM; active compounds read high

Compound | inhibition [1] | inhibition [2] | inhibition [3] | inhibition [4]
COc1ccc(-n2c(C)c(C(C)=O)c3cc(OC(C)=O)ccc32)cc1 | 77.5% (active) | 55% (active) | 65.2% (active) | 60.4% (active)
O=c1[nH]c(=O)n(C2C[C@H](O)[C@@H](CO)O2)cc1C(F)(F)F (some centres undefined) | 45.7% (active) | 40% (active) | 54.4% (active) | 44.3% (active)
COC(CN(C(=O)CCl)C(C(=O)NC1CCCCC1)c1ccccc1C)OC (centres undefined) | 53.3% (active) | 24.2% | 26.2% | 25.1%
Cc1nc(N2CCC(C(N)=O)CC2)c2c(-c3cccs3)csc2n1 | 38% | 25.8% | 34.9% | 18.9%
COc1ccc(-c2cn[nH]c2-c2ccc(OCc3ccc([N+](=O)[O-])cc3)cc2O)cc1 | 33.1% | 34% (active) | 39.1% | 27.4% (active)
Cn1nnnc1N=N/C(=N/Nc1ccccc1)c1ccccc1 | 79.8% (active) | 42.9% (active) | 55.5% (active) | 32.8% (active)
CN(C(=O)COC(=O)/C=C/c1cccc([N+](=O)[O-])c1)C1CCS(=O)(=O)C1 (centres undefined) | 39.1% | 32.4% (active) | 41.6% | 29.5% (active)
Cc1cc(C)nc(/N=C(\N)Nc2ccc(-c3ccccc3)cc2)n1 | 9.37% | 33.3% (active) | 21.7% | 30.1% (active)
COc1cccc(-c2ccc3ncnc(NCc4cccnc4)c3c2)c1 | 45.5% (active) | 31.6% (active) | 24.8% | 36.2% (active)
CCN(CC)c1ccc(/C=N/NC(=O)CCC(=O)NCc2ccccc2)c(O)c1 | 22.7% | 21.6% | 12.5% | 28.9% (active)
COCC(C)n1c(C)cc(C(=O)COC(=O)c2cc(=O)[nH]c3ccccc23)c1C (centres undefined) | 1.93% | -15.5% | -34.1% | -32.1%
CC(=O)N1CCN(c2ccc(Oc3ncnc4sccc34)cc2)CC1 | 25.7% | 16.9% | 27.3% | 16.9%
Cc1ccc(NC(=O)CCC(=O)N/N=C/c2ccc(O)cc2O)cc1 | 7.69% | 7.07% | 20.4% | 15.4%
COc1ccc(CN(C)C(=O)c2ccc(OCC(=O)Nc3cccc(C(F)(F)F)c3)c(OC)c2)cc1 | 4.69% | 24.7% | 2.4% | 20.5%
COc1ccc(NS(=O)(=O)c2ccc(NC(=O)c3ccc(N(C)S(C)(=O)=O)cc3)cc2)c(OC)c1 | 12.3% | 37% (active) | -6.59% | 36.6% (active)
O=C(Nc1cccnc1)c1ccc(C(=O)Nc2cccnc2)cc1 | 32.2% | 19.1% | 23.3% | 20.4%
CN(C)c1ccc(Nc2ncnc3ccc(Br)cc23)cc1 | 47.3% (active) | 30.8% (active) | 40.8% | 20.2%
CCCC(=O)NC(c1ccccc1OC)c1ccc2cccnc2c1O (centres undefined) | 61.1% (active) | 37.8% (active) | 52.2% (active) | 41.9% (active)
Cc1nn(-c2ccccc2)c(Cl)c1C(=O)N1CCN(c2ncnc3c2cnn3-c2ccccc2)CC1 | 25.8% | 31.4% (active) | 4.61% | 44.9% (active)
O=C(NNc1ccccc1)C(=O)NNc1ccccc1 | 25.6% | 49.3% (active) | 8.21% | 48.9% (active)
COc1cccc(-c2ccc3ncnc(NCc4ccc5c(c4)OCO5)c3c2)c1 | 37.3% | 30.1% (active) | 45.2% | 30% (active)
